Assay outcomes: PubChem BioAssay, several laboratories
CYP2C19 activ: cytochrome P450 2C19 (human) activation. P33261. recombinant CYP2C19, luciferin-H EGE luminescence; stronger effect = higher value; 0 = fully inhibited enzyme, 1 = untreated enzyme. activation factor at 5 µM. 96,000 tested, under 10 active. AID 1025;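 active = activation factor of at least 2 at 5 µM in the primary screen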;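 note: 0 = wells with 2.5 mM tranylcypromine and 1 = vehicle-only wells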
CYP2C9 inhib: human CYP2C9 inhibition | CYP2C9 Supersomes, luciferin-H conversion, luminescence | inhibition, % at 5 µM | hit rate 20% among 96,000 | P11712;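 active = blocking of liver enzyme CYP2C9 beyond about 50% at 5 µM, limit read from the data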
Target sequence (P11712 whole entry, looked up): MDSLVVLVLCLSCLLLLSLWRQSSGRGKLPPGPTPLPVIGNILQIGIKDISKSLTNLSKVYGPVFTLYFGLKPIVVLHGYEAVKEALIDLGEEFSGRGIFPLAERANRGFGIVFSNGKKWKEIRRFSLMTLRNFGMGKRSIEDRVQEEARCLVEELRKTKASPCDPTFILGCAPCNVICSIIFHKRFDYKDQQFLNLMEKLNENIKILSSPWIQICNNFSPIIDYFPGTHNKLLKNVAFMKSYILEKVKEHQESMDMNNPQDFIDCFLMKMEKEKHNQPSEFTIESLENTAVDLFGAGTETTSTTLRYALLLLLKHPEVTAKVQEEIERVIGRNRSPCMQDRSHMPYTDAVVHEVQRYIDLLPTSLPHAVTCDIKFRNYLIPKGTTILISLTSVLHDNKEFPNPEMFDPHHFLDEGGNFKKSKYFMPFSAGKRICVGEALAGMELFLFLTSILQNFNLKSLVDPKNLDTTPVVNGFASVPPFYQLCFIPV
CYP2C19 inhib: inhibitors of human CYP2C19; CYP2C19 Supersomes, luciferin-H EGE luminescence, 30 min; AID 778; inhibition, % at 5 µM; hit rate 21% among 96,000; P33261;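 active = CYP2C19 inhibition above a set limit at 5 µM in the primary screen, cut at about 50% in these data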;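 note: plate controls were negative control wells for no effect and 2.5 mM tranylcypromine positive control for full effect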
CYP2C9 activ: CYP2C9 (human) activation; activation factor at 5 µM; recombinant CYP2C9, luciferin-H conversion, luminescence; stronger effect = higher value; factor 1 = untreated enzyme, 0 = blocked; P11712; hit rate 1.4% among 96,000;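 active = activation factor of 2 or more for CYP2C9 at a 5 µM dose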;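 note: 0 = sulfaphenazole-blocked wells and 1 = vehicle-only wells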
Cav3 T inh: human Cav3.2 channel inhibition, primary screen. O95180. Cav3.2-expressing cells, Fluo-4 calcium fluorescence FDSS; stronger effect = lower value. B-score at 10 µM. hit rate 4% among 100,000;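 active = single-dose well whose peak fluorescence ratio is a statistical outlier from its plate by either plate-standardised score or position-corrected B-score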
* hit, by the source's call; / = no result shown. A selection: hits, their analogues and other compounds. The true share with any hit is near 27%.

SMILES	CYP2C19 activ	CYP2C9 inhib	CYP2C19 inhib	CYP2C9 activ	Cav3 T inh
CCc1nnc(NC(=O)C2CCCN2C(=O)NC2CCCCC2)s1 (stereo unspecified)	1	6	-2	0.9	-0.24
CCOC(=O)Cc1csc(SC(C)C(=O)Nc2ccc(NC(C)=O)cc2)n1 (stereo unspecified)	0.3	91*	68*	0.1	0.19
CC(C)n1nnnc1SCC(=O)NCCc1ccccc1	0.6	-1	40	1	1.1
COc1nc(-c2ccncc2)nc2ccccc12	0.3	72*	74*	0.3	-1.2
O=C1NC(c2ccco2)Nc2sc3c(c21)CCN(Cc1ccccc1)C3 (stereo unspecified)	0.8	69*	18	0.3	0.037
CCOC(=O)c1c(C)[nH]c(N=Nc2ccccc2C)c1C	0.2	95*	83*	0	-1.1
CN(Cc1nc(-c2ccccn2)no1)S(=O)(=O)c1ccccc1	0.4	15	64*	0.8	-0.24
O=C(CSc1ncnc2sc3c(c12)CCCC3)c1ccco1	1	-3	-2	1	/
COc1ccc(CC(=O)NCc2ccc3c(c2)OCO3)cc1	0	69*	97*	0.3	-0.67
CCOc1cc(S(=O)(=O)Nc2cc(C)cc(C)c2)ccc1Cl	0	-97	98*	2*	-3.3
Cc1cc(C)nc(SCC(=O)Nc2ccc(S(=O)(=O)N3CCCCC3)cc2)n1	0.5	75*	49	0.2	/
CCn1ccc2cc(OC)ccc2c1=S	0.8	-6	16	1.1	-0.032
CC1=CC(C)(C)Nc2ccc(OC(=O)C(Cc3ccccc3)N3C(=O)c4ccccc4C3=O)cc21 (stereo unspecified)	0.9	56*	8	0.4	-1.7
CCOC(=O)c1c(C)n(C)c2ccc(OCC(N)=O)cc12	1	34	4	0.7	-0.7
CCOC(=O)Cc1nnc(Nc2cccc(O)c2)c2ccccc12	0.8	-12	22	1.1	0.58
O=C(c1ccc(COc2ccccc2Cl)o1)N1CCN(Cc2ccc3c(c2)OCO3)CC1	0.3	87*	72*	0.1	-4.9*
CCc1nc(N)c(C#N)c(-c2ccc(O)c(OC)c2)c1C	0.5	-5	53*	1	0.06
CC(O)CNc1nc2c(c(=O)n(C)c(=O)n2C)n1Cc1cccc(Br)c1 (stereo unspecified)	0.6	60*	44	0.4	1.9
O=C(CCCCCCN1C(=O)c2ccccc2C1=O)Nc1nccs1	/	/	/	/	-0.57
CC(=O)c1c(C)[nH]c(C(=O)Nc2c(C)n(C)n(-c3ccccc3)c2=O)c1C	0.9	-10	7	1.1	0.12
CCC(C)N(NC(C)=O)c1nc(Cl)nc(NC(C)C)n1 (stereo unspecified)	1	2	-5	1	1.6
CCCCNC(=O)c1onc(CSc2cccc(F)c2)c1C(=O)O	0.9	66*	9	0.3	-0.62
CCOc1ccc(N(CC(=O)NCc2ccccc2)S(=O)(=O)c2c(C)noc2C)cc1	0.1	46	91*	0.5	-0.61
OCCN(Cc1ccccc1)Cc1ccc(C(F)(F)F)cc1	0	50*	95*	0.5	-0.66
COc1ccc2nc(-c3ccco3)c(-c3ccco3)nc2c1	0.7	56*	35	0.4	-1.9
SMILES	CYP2C19 activ	CYP2C9 inhib	CYP2C19 inhib	CYP2C9 activ	Cav3 T inh
CCOc1ccc(C(=O)OCn2nnc3ccccc3c2=O)cc1OC	0.9	-5	5	1.1	-0.94
CS(=O)(=O)c1ccc(Cl)c(NC(=O)C2CC(=O)N(Cc3ccccc3)C2)c1 (stereo unspecified)	0.7	68*	29	0.3	0.13
O=C1CC(C(=O)Nc2ccc(Br)cc2)C2(CCCC2)O1 (stereo unspecified)	0	61*	97*	0.4	/
O=C(CCc1ccccc1)n1nc(-c2ccco2)nc1SCc1ccccc1	0.8	10	23	0.9	/
NC(=O)CC(NC(=O)Cc1cccc2ccccc12)c1ccc(NCc2ccc(F)c(F)c2)c([N+](=O)[O-])c1 (stereo unspecified)	/	/	/	/	0.29
CCOC(=O)c1cnc(Nc2ccc(OCC)cc2)nc1C	0.7	3	28	1	-1.1
CCn1c(NC(=O)Nc2ccccc2OC)nc2ccccc21	0.9	0	13	1	-0.043
CCOC(=O)CCCCCNC(=O)c1ccc(F)cc1F	/	/	/	/	1.1
CC(C)CCNC(=O)C1CC(c2cccc(F)c2)=NO1 (stereo unspecified)	/	/	/	/	0.94
COC(=O)c1ccccc1NC(=O)COc1ccccc1	0.5	2	53*	1	-1.4
Cc1cccc(N(C)S(=O)(=O)c2cccc3nsnc23)c1	0.4	-70	64*	1.7	-0.062
N#Cc1nc(COc2cccc(Cl)c2)oc1N1CCCC1	0	18	98*	0.8	-3
Cn1c2c(c(=O)n(C)c1=O)C(C(F)(F)F)(C(F)(F)F)N=C(c1ccccc1Cl)N2	1	73*	1	0.3	3
CN1CCN(Cc2cccc(Oc3ccccc3)c2)CC1	0.3	10	69*	0.9	-0.92
CCn1c(SCC(=O)NC2CCCc3ccccc32)nnc1-c1cccs1 (stereo unspecified)	0.8	43	19	0.6	1.5
C[C@@H]1NC(=O)[C@H](CCCN=C(N)N)NC(=O)c2cc([N+](=O)[O-])cc(I)c2OCC[C@@H](C(N)=O)NC1=O	/	/	/	/	0.44
CN(C)S(=O)(=O)c1cccc(-c2nnc(-c3ccccc3)o2)c1	0.5	92*	48	0.1	-0.057
O=C(CSc1nc2sc3c(c2c(=O)n1-c1ccccc1)CCCC3)NCc1ccco1	1.1	-10	-8	1.1	/
CCc1ccc(N(C(=O)c2csnn2)C(C(=O)NC(C)(C)C)c2ccncc2)cc1 (stereo unspecified)	0.5	9	46	0.9	0.37
Cc1noc(C)c1S(=O)(=O)N1CCC(C(=O)Nc2ccc(OC(F)(F)F)cc2)CC1	1.2	-8	-16	1.1	0.099
O=C(c1cccc(F)c1)N1CCN=C1SCc1cccnc1	0.1	82*	91*	0.2	0.023
Cc1ccc(C(=O)N/C(=C\c2ccc([N+](=O)[O-])cc2)C(=O)NCCc2ccccc2)cc1	0.6	9	43	0.9	0.2
COc1ccc(C(=O)N2c3cc4c(cc3C(C)=CC2(C)C)OCO4)cc1	0.1	95*	92*	0	-1.1
O=C(CCC1COc2ccccc2O1)Nc1cccnc1 (stereo unspecified)	0.2	45	81*	0.5	1
CC(=O)OCC1OC(n2ccc3ccccc32)C(OC(C)=O)C(OC(C)=O)C1OC(C)=O (stereo unspecified)	0.9	33	12	0.7	0.96
O=C(c1cccc(C(=O)N2CCN(c3ccccc3)CC2)c1)N1CCN(c2ccccc2)CC1	0.6	34	41	0.7	0.25
CCOc1ccc(S(=O)(=O)N2CCN(c3ccccc3)CC2)c2cccnc12	0.6	59*	36	0.4	-2
Cc1ccc(NC(=O)CSc2nc3ccccc3c(=O)n2CCCC(=O)N2CCCC2)cc1	0.5	44	55*	0.6	-0.018
